Compound activity from PubChem.
A selection: hits, their analogues and other compounds. The true share with any hit is near 2.8%.
FEN1 inhibitor: human FEN1 inhibition; Recombinant FEN1 flap cleavage, fluorescence, 15 min; AID 588795; P39748; 390,000 tested, 0.35% active; Potency, µM (series often up to 114 µM), usual class: inhibitors; further: nearly all actives have a fitted effect of over 65% in size
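With each library titrated from low to high concentration, compounds met 10 nM FEN1 for 15 min at room temperature before 50 nM substrate was added; readings at 0 and 15 min fed four-parameter Hill curve fits.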
PI5P4K alpha inh: PI5P4K alpha (human) kinase inhibition; P48426; PI5P4Kalpha enzyme, ADP-Glo luminescence, 60 min; stronger effect = lower value; max response, %; 330,000 tested, 1.2% active; AID 652105; active means max response of -50% or lower; inconclusive means between -30% and -50%; inactive means -30% or higher; further: value at the top dose of about 77 µM
Target sequence (P48426 whole entry, looked up): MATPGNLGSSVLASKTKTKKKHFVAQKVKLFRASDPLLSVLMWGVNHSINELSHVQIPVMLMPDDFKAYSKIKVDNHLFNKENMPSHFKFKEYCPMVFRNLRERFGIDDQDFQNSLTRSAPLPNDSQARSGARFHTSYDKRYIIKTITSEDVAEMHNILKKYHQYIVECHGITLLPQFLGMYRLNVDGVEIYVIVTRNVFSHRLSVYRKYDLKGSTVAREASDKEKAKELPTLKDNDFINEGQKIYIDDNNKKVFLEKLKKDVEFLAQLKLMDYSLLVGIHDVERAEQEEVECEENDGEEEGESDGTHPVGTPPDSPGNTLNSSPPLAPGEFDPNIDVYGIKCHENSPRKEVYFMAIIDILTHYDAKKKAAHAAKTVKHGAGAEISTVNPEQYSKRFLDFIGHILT
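qHTS, 1536-well: enzyme/substrate mix, compound by pin tool, 5 microM ATP final; RT 60 min; ADP-Glo reagents 1 (45 min) then 2 (30 min); luminescence.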
POLB inh: blocks human DNA polymerase beta activity; Pol beta primer extension/strand displacement, fluorescence kinetic; Potency, µM (titrated, usually from 114 µM), most hits filed as inhibitors; 340,000 tested, 1.3% active; AID 485314
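Enzyme-only controls used 10 nM Pol beta; buffer lacking enzyme served as negative control. Compound preincubated 15 min, then 50 nM substrate added; 0 and 10 min reads at room temperature.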
Pol eta inh: inhibitors of human DNA polymerase eta | Q9Y253 | recombinant Pol eta, fluorescent DNA replication assay | Potency, µM (top dose mostly 114 µM), usual class: inhibitors | 390,000 tested, 1.2% active | AID 588591
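Pol eta (10 nM) was preincubated with compounds for 15 min at room temperature, after which fluorescent replication substrate (50 nM final) was added to start the reaction. Fluorescence was read kinetically at 0 and 10 min.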
POLI inh: blocks human DNA polymerase iota activity | Pol iota fluorescent replication assay, 10 min | Q9UNA4 | 390,000 tested, 1% active | AID 588590 | Potency, µM (top dose mostly 115 µM), most hits filed as inhibitors
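Pol iota at 10 nM preincubated 15 min with compounds at room temperature; reaction started with fluorescent substrate, 50 nM final. Fluorescence read kinetically at 0 and 10 min; buffer-only wells as negative control.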
Pol kappa inh: blocks human DNA polymerase kappa activity. purified Pol kappa, fluorescent DNA synthesis assay, 10 min. 400,000 tested, 0.53% active. AID 588579. Potency, µM (doses to about 107 µM), hits mostly inhibitors. Q9UBT6
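Here, compound and 10 nM enzyme are combined for 15 min at room temperature; adding 50 nM substrate (final) starts DNA synthesis, tracked by fluorescence at 0 and 10 min against buffer-only wells.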
Large screens that a line does not name were inactive. Unless noted, the call rests on the fitted dose curve; in most records, active means well fitted curve in the direction sought with a large enough effect; inconclusive means small, poorly fitted or top-dose-only effect, or another doubt; inactive means no such curve, though single readings can be large; an effect the other way counts as inactive or inconclusive.

CN(C)c1ncc2ncc(=O)n(Cc3cccs3)c2n1	none (no result: FEN1 inhibitor, PI5P4K alpha inh, POLB inh, Pol eta inh, POLI inh)
COc1ccc(C(C)(O)c2nc(-c3ccc(S(C)(=O)=O)cc3)cs2)cc1 (centres undefined)	none (no result: FEN1 inhibitor, POLB inh, Pol eta inh, POLI inh, Pol kappa inh)
Fc1ccc(CSc2nc3ccccc3[nH]2)cc1	POLI inh 71µM (no result: PI5P4K alpha inh)
CC[C@]12c3[nH]c4cc(-c5ccco5)ccc4c3CCN1C(=O)[C@@H](CC(=O)NCc1ccco1)C[C@@H]2C(=O)N1CCN(C(=O)c2ccco2)CC1	POLI inh 50.1µM (no result: POLB inh)
COc1cc2nc(N3CCCN(C)CC3)nc(NC3CCN(Cc4ccccc4)CC3)c2cc1OC	FEN1 inhibitor 18µM, Pol kappa inh inconclusive (no result: PI5P4K alpha inh, POLB inh, Pol eta inh)
COc1cc2nc(N3CCCN(C)CC3)nc(Nc3ccncc3)c2cc1OC	FEN1 inhibitor 14µM, POLI inh 20µM (no result: PI5P4K alpha inh, POLB inh, Pol eta inh)
O=C(Nc1cccc(Br)c1)c1ccc2nc(N3C(=O)CCC3=O)sc2c1	PI5P4K alpha inh -58.4, Pol eta inh inconclusive
CCCCC/C=C\C/C=C\C/C=C\C/C=C\CCCC(=O)O[C@@H](CO)COCCCCCCCCCCCCCCCC	none (no result: FEN1 inhibitor, PI5P4K alpha inh, POLB inh, Pol eta inh, POLI inh)
Cc1onc(-c2ccccc2Cl)c1C(=O)Oc1cccc2cccnc12	none
CSc1nsc2nc(=O)c(/C=C3\C=Nc4ccccc43)c(N)n12	FEN1 inhibitor inconclusive, PI5P4K alpha inh -56, Pol eta inh inconclusive
CCOCCCNC(=O)/C(C#N)=C/c1ccc(C)o1	none
O=C(CSc1ccc2c(c1)OCCO2)NCc1ccco1	POLB inh 40µM, Pol eta inh inconclusive, POLI inh inconclusive, Pol kappa inh inconclusive
O=Cc1c(-c2ccc(Cl)cc2)oc2ccc(O)cc12	PI5P4K alpha inh -67, Pol eta inh 45µM, POLI inh inconclusive, Pol kappa inh inconclusive (no result: POLB inh)
Cc1ccc(N=Cc2cccc(O)c2O)c(C)c1	FEN1 inhibitor 4.47µM, POLB inh 10µM, POLI inh 3.55µM, Pol kappa inh 20µM (no result: PI5P4K alpha inh, Pol eta inh)
Cc1ccc(C)c(N2CCN(S(=O)(=O)c3ccc4oc(=O)c5ncn(C)c5c4c3)CC2)c1	none (no result: PI5P4K alpha inh)
CCOC(=O)NNc1ccc2nonc2c1[N+](=O)[O-]	FEN1 inhibitor 39.8µM, PI5P4K alpha inh -64.8, POLB inh 44.7µM, Pol eta inh 10µM, POLI inh 10µM, Pol kappa inh inconclusive
O=C1c2ccccc2S(=O)(=O)c2cc(C(=O)N3CCN(c4ncccn4)CC3)ccc21	none (no result: POLB inh)
O=c1c2ccccc2nc2c3ccccc3c(NCCN3CCOCC3)nn12	POLB inh 39.8µM (no result: FEN1 inhibitor, PI5P4K alpha inh, Pol eta inh, POLI inh, Pol kappa inh)
COc1ccc(NC(=O)CCc2nnc3ccc(NCc4ccco4)nn23)cc1	none
CCc1cccc(NC(=O)CSc2nc(C)cs2)c1	none (no result: FEN1 inhibitor, POLB inh, POLI inh, Pol kappa inh)
S=C(Nc1ccccn1)c1ccccn1	PI5P4K alpha inh -95
CCOC(=O)c1cccc(NC(=O)c2cc3c(Cl)nc4ccc(C)cc4c3s2)c1	none (no result: PI5P4K alpha inh)
Cc1c(Cl)cccc1NC(=O)CSc1nc(=O)[nH]c2c1CCC2	none (no result: PI5P4K alpha inh)
COc1ccc(CCNC(=O)c2c(O)nc3ccccn3c2=O)cc1OC	none (no result: PI5P4K alpha inh)
COc1cc(/C=c2\sc3nc(-c4ccncc4)nn3c2=O)ccc1OC(C)=O	none (no result: FEN1 inhibitor, PI5P4K alpha inh, Pol eta inh, POLI inh, Pol kappa inh)
COc1cc(NC(=O)c2ccccc2)c(C)cc1NC(=O)CC(CC(=O)O)c1ccccc1 (centres undefined)	none
O=C(OC(C(=O)O)C(OC(=O)c1ccccc1)C(=O)NCc1ccccc1)c1ccccc1 (centres undefined)	POLI inh 89µM (no result: PI5P4K alpha inh)
O=C1C=C(C2OC(CO)C(O)C2O)C(=O)N1 (centres undefined)	PI5P4K alpha inh -54 (no result: POLB inh)
CC(C)(C)n1ncc2c(=O)n(Cc3ccc(OC(F)(F)F)cc3)cnc21	none (no result: PI5P4K alpha inh, POLB inh, Pol eta inh)
COC(=O)/C=C1\S/C(=N\N=C\CC(=O)OC)NC1=O	FEN1 inhibitor inconclusive, Pol eta inh inconclusive, POLI inh 17.8µM, Pol kappa inh 39.8µM
CC1=NN(Cc2ccccc2)C(=O)C1	FEN1 inhibitor inconclusive, POLI inh 3.2µM
COc1cc2c(NC3CCN(C)CC3)nc(N3CCCN(C)CC3)nc2cc1OCc1ccccc1	FEN1 inhibitor 22µM (no result: PI5P4K alpha inh, POLB inh, Pol eta inh)
Cc1ccc(S(=O)(=O)N2[C@@H](CCO)OC[C@H]2C(C)C)cc1	none (no result: FEN1 inhibitor, POLB inh, Pol eta inh, POLI inh, Pol kappa inh)
O=C1CCc2cc(S(=O)(=O)NC3CCCCC3)cc3c2N1CC3	Pol eta inh inconclusive, POLI inh 50µM (no result: POLB inh)
